Assay outcomes (PubChem)
KinaseGlo FLuc: Counterscreen for Luciferase (Kinase-Glo TM) Inhibition | Kinase-Glo luciferase, ATP luminescence, 8 min | Potency, µM (highest dose often 38.3 µM), most hits filed as inhibitors | hit rate 0.28% among 200,000 | AID 1379, 2008; also: nearly all actives have a fitted effect of over 60% in size
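Compounds were added to a substrate mix at pH 7.2 (50 mM imidazole, 10 uM ATP, within the enzyme's linear range), followed by Kinase-Glo detection reagent; luminescence was measured after 8 minutes at ambient temperature.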
FLuc modulator: qHTS profiling assay for firefly luciferase inhibitor/activator using purifed enzyme and Km concentrations of substrates (counterscreen for miR-21 project); Luciferin 4-monooxygenase (Photinus pyralis), P08659; purified FLuc, Km substrates, luminescence inhibition; Potency, µM (doses to about 57.5 µM), usual class: inhibitors; hit rate 6.9% among 360,000; also: nearly all actives have a fitted effect of over 55% in size
Target sequence (P08659 whole entry, looked up): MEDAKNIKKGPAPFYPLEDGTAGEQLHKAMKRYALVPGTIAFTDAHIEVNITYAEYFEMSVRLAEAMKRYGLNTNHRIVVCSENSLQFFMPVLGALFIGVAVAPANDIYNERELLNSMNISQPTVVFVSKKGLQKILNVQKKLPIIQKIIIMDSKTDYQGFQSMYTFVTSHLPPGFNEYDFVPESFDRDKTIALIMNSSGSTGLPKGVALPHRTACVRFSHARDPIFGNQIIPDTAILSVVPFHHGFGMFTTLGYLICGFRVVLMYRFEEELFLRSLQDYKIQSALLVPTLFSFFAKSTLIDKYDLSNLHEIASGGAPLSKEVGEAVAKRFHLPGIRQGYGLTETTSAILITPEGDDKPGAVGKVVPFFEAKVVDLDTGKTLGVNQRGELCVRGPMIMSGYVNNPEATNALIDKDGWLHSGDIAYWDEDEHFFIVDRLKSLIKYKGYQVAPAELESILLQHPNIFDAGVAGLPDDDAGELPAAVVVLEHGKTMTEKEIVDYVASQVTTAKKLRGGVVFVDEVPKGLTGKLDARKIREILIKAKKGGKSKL
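Purified P. pyralis luciferase (10nM final) with 10uM D-luciferin and 10uM ATP (Km levels) in 50mM Tris acetate pH 7.5, 10mM Mg acetate, 0.01% Tween-20, 0.05% BSA; qHTS 6-point titration, ~60 µM downward; luminescence read.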
NPC1 prom act: qHTS Assay for NPC1 Promoter Activators | hit rate 2.4% among 320,000 | Potency, µM (highest dose often 9.22 µM), actives largely listed as activators | Huh7 NPC1 promoter luciferase reporter, 24 h; also: nearly all actives have a fitted effect of over 60% in size
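Stably transfected Huh7 (NPC1 promoter→luciferase), 1500 cells/well in Opti-MEM + 10% FBS, 2 h settle, then compound 24 h at 37 °C. Luminescence after 10 min with Amplite reagent.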
SMN2 splice enh: qHTS Assay for Enhancers of SMN2 Splice Variant Expression. HEK293 SMN2-luciferase splicing reporter, luminescence, 30-36 h. Potency, µM (highest dose often 46.1 µM), actives largely listed as activators. hit rate 2.8% among 210,000; also: nearly all actives have a fitted effect of over 55% in size
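HEK293 cells carry an SMN2 […]–luciferase reporter in which exon 7 inclusion puts luciferase in frame. Cells were plated 10-12 h before compound addition, then incubated 30-36 h at 37C. ONE-Glo luminescence was read; sodium butyrate at 4.5 mM final served as control.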
Rab9 promoter act: qHTS Assay for Rab9 Promoter Activators; hit rate 2.8% among 320,000; Huh7 Rab9 promoter-luciferase reporter, luminescence, 24 h; AID 485297, 2010; Potency, µM (top dose mostly 9.22 µM), actives largely listed as activators; also: nearly all actives have a fitted effect of over 60% in size
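Rab9 promoter-driven luciferase in stably transfected Huh7 cells; 1500 cells/well rested 2 h, exposed to compound in DMSO for 24 h at 37 °C, 5% CO2. Luminescence read 10 min after adding luciferase reagent at ambient temperature.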
Of the large screens only hits and unclear results are named; the others gave an inactive call. Compounds with a hit are over-represented: about 7.3% of the library has one in this group of screens. Calls follow the shape of the dose curve; as a rule, active = well fitted curve in the direction sought with a large enough effect; inconclusive = small, poorly fitted or top-dose-only effect, or another doubt; inactive = no such curve, though single readings can be large; an effect the other way counts as inactive or inconclusive.

O=C(CSc1ncn[nH]1)Nc1ccc2c(c1)OCCO2	FLuc modulator inconclusive, Rab9 promoter act inconclusive
Cc1ccc(-n2ncc3c(N4CCN(C)CC4)ncnc32)cc1C	FLuc modulator 4.3µM (no result: KinaseGlo FLuc, NPC1 prom act, SMN2 splice enh, Rab9 promoter act)
O=C(/C=C/c1ccc(NC(=O)c2ccccc2-c2ccccc2C(=O)O)cc1)c1ccccc1	FLuc modulator 19µM (no result: KinaseGlo FLuc, SMN2 splice enh)
Cc1cc(C(=O)NCCC2=CCCCC2)ccc1[N+](=O)[O-]	FLuc modulator 12µM, NPC1 prom act 4.5µM, Rab9 promoter act 1.8µM (no result: SMN2 splice enh)
O=C(N/N=C/c1ccc2ncccc2c1)c1cc(-c2cccs2)nc2ccccc12	FLuc modulator inconclusive (no result: KinaseGlo FLuc, SMN2 splice enh)
O=C(CNC(=O)c1ccc(Br)o1)NC12CC3CC(CC(C3)C1)C2	none (no result: KinaseGlo FLuc, SMN2 splice enh)
CC(=O)Nc1cccc(-n2nnc(SCC(=O)c3ccccc3)n2)c1	FLuc modulator 17µM, NPC1 prom act 2.8µM, Rab9 promoter act 3.2µM (no result: KinaseGlo FLuc, SMN2 splice enh)
CC(C)c1ccc(S(=O)(=O)c2cnc(SCC(=O)Nc3ccc4c(c3)OCCO4)[nH]c2=O)cc1	FLuc modulator 11µM (no result: KinaseGlo FLuc, NPC1 prom act, Rab9 promoter act)
COc1ccc(C(=O)NCCC2=CCCCC2)cc1	FLuc modulator 0.85µM, NPC1 prom act 0.35µM, SMN2 splice enh 2.5µM, Rab9 promoter act 0.32µM
CC(=O)Nc1nonc1-c1nnc(SCc2ccc(Cl)cc2)n1C	none (no result: KinaseGlo FLuc, NPC1 prom act, SMN2 splice enh, Rab9 promoter act)
O=C(O)/C=C/c1cccc(OCc2ccccc2)c1	FLuc modulator 13µM
Cc1ccc(OCCOc2ccc(Br)cc2)c([N+](=O)[O-])n1	FLuc modulator 9.53µM, NPC1 prom act inconclusive, SMN2 splice enh 11.2µM, Rab9 promoter act inconclusive
COc1ccc(NC(=O)Cc2coc3ccc4ccccc4c23)cc1S(=O)(=O)N1CCOCC1	FLuc modulator 13.5µM
CCOC(=O)C1=C(c2ccccc2)NC(N)=NC1c1ccc(OCc2ccc(Cl)cc2)c(OC)c1 (configuration not stated)	FLuc modulator 13µM (no result: KinaseGlo FLuc, SMN2 splice enh)
COc1ccc(NC(=O)c2ccc(NC(=O)c3cccs3)cc2)cc1	none (no result: KinaseGlo FLuc, SMN2 splice enh)
COc1ccc(C2C3=C(CCCC3=O)Nc3nc(-c4cc(OC)c(OC)c(OC)c4)nn32)cc1OC (configuration not stated)	SMN2 splice enh 8.9µM
CC(=O)N(/N=C1\Sc2ccccc2C1=O)c1ccccc1C	FLuc modulator 11µM, NPC1 prom act inconclusive, SMN2 splice enh inconclusive, Rab9 promoter act 3.2µM
Cc1cc(OCc2cc(C(=O)N(C)CCOc3ccccc3)no2)cc(C)c1Cl	none (no result: KinaseGlo FLuc, SMN2 splice enh)
COc1ccc(NC(=O)c2ccc(NC(=O)CCS(=O)(=O)c3cccs3)cc2)cc1OC	none (no result: KinaseGlo FLuc, NPC1 prom act, Rab9 promoter act)
Cn1c(O)c(N=Nc2ccc(F)cc2)c2ccccc21	FLuc modulator inconclusive
O=C1CCC(=O)N1c1nc2nc(-c3ccccc3)cc(=O)n2[nH]1	none
COc1ccc(Nc2nc3ccccc3n3cnnc23)cc1Cl	FLuc modulator inconclusive (no result: KinaseGlo FLuc, SMN2 splice enh)
COc1ccc(OCc2cc(C(=O)N3CCCC(OC)C3)no2)c2ccccc12 (configuration not stated)	FLuc modulator 27µM, NPC1 prom act inconclusive, Rab9 promoter act inconclusive (no result: KinaseGlo FLuc, SMN2 splice enh)
COc1ccc(CNc2nc3c(-c4ccccc4)nnn3c3ccccc23)cc1	none (no result: KinaseGlo FLuc, NPC1 prom act, Rab9 promoter act)
COc1ccc2nc3ccccc3nc2c1	FLuc modulator 17µM, NPC1 prom act 4µM, SMN2 splice enh 11µM, Rab9 promoter act 2.8µM
Cc1ccc(NC(=O)c2cc3ccccc3cc2O)cc1	FLuc modulator 1.07µM, NPC1 prom act 2µM, Rab9 promoter act 2.82µM (no result: KinaseGlo FLuc, SMN2 splice enh)
CCCOC(=O)c1ccc(NC(=O)C2CCCO2)cc1 (configuration not stated)	FLuc modulator inconclusive, NPC1 prom act inconclusive, SMN2 splice enh inconclusive, Rab9 promoter act 4µM
CCN(C(=O)c1cc2ccccc2oc1=O)c1cccc(C)c1	none
CN(C)c1ccc(C(C#N)c2ccccc2)nn1 (configuration not stated)	NPC1 prom act 3.2µM, Rab9 promoter act 1.4µM
Clc1ccc(CSc2nc3ccncc3[nH]2)cc1	KinaseGlo FLuc inconclusive, FLuc modulator 4.8µM, NPC1 prom act 0.63µM, SMN2 splice enh 11µM, Rab9 promoter act 0.71µM
c1ccc(B2OC[C@@H]3OB(c4ccccc4)O[C@H]([C@@H]4COB(c5ccccc5)O4)[C@@H]3O2)cc1	none (no result: FLuc modulator, NPC1 prom act, Rab9 promoter act)
O=C(c1csc(Nc2ccccc2Cl)n1)N1CCCC1	FLuc modulator inconclusive, NPC1 prom act inconclusive, SMN2 splice enh 13µM, Rab9 promoter act inconclusive
CC1(C)CCC(=O)N[C@H]1CC(=O)C[C@H]1NC(=O)CCC1(C)C	none (no result: FLuc modulator, NPC1 prom act, Rab9 promoter act)
